From PubChem BioAssay (EPA / NIEHS)
“And” between values parts separate entries of the source, which are not always exact repeats. Equal entries are not always repeated. Results filed as inconclusive are left out. More than one record can exist for a structure, and the calls need not agree. The source made the active and inactive calls. How the source made its calls, unless noted: active means hit-call score of the fitted dose curve at least 0.9, where 1 is the maximum; inactive means score below 0.9.

Key:
[1] = CCTE_Shafer_MEA_dev_per_burst_interspike_interval: CCTE's Neural Network Formation Assay for Burst Interspike Interval, Shafer Lab (AID 2284044);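 further: potency for a decrease of within-burst interspike interval below DMSO level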
Summary of the method: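 Readout is the average time between spikes inside single-electrode bursts, taken as a well mean across bursting electrodes. Cortical neurons from rat developed networks on MEA plates under continuous 12-day exposure; recordings on days 5, 7, 9 and 12 were integrated by trapezoidal AUC.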

[2] = CCTE_Shafer_MEA_dev_burst_duration_mean: CCTE's Neural Network Formation Assay for Mean Burst Duration, Shafer Lab (AID 2284045);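 further: curve fitted for loss meaning shorter burst duration than DMSO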
Summary of the method: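 Mean single-electrode burst duration (first to last spike), averaged over bursting electrodes per well, then integrated as area-under-curve across recordings at days 5, 7, 9 and 12. Rat cortical cultures on MEAs, compound present from plating, refreshed at feeds.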

[3] = CCTE_Shafer_MEA_dev_interburst_interval_mean: CCTE's Neural Network Formation Assay for Mean Interburst Interval, Shafer Lab (AID 2284046);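 further: well-mean interburst interval of bursting electrodes as AUC over four recording days; curve fitted for decrease in interburst interval relative to DMSO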
Summary of the method: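 Primary rat cortical neurons on PEI-coated 48-well MEA plates (laminin added with cells at plating) (16 electrodes/well), exposed from plating day 0 with renewal at DIV 5 and 9. Mean inter-burst interval averaged over bursting electrodes, AUC across days 5, 7, 9, 12; DMSO baseline.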

[4] = CCTE_Shafer_MEA_dev_inter_network_spike_interval_mean: CCTE's Neural Network Formation Assay for Mean Inter-network Spike Interval, Shafer Lab (AID 2284047);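 on AC50: potency for a decrease in mean inter-network spike interval below DMSO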
Summary of the method: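 Mean time between consecutive network-spike peaks, recorded extracellularly (adaptive spike detection) on DIV 5, 7, 9 and 12, summarized as trapezoidal AUC. Rat cortical cultures on MEAs dosed continuously days 0–12, re-dosed at feeds; loss-of-signal fit relative to DMSO.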

[5] = CCTE_Shafer_MEA_dev_network_spike_number: CCTE's Neural Network Formation Assay for Number of Network Spikes, Shafer Lab (AID 2284048);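 further: fit as a loss of signal meaning fewer network spikes than DMSO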
Summary of the method: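 Number of network spikes (coordinated firing across electrodes) recorded on days 5, 7, 9 and 12 and summarised as area under the curve. Rat cortical cultures on MEA, continuous compound exposure with full medium/treatment exchange at DIV 5 and 9.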

[6] = CCTE_Shafer_MEA_dev_network_spike_peak: CCTE's Neural Network Formation Assay for Mean Number of Electrodes in Network Spike, Shafer Lab (AID 2284049);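 further: fitted for loss of signal meaning fewer electrodes in network spikes than DMSO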
Summary of the method: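 Rat cortical primary culture, 1.5 x 10^5 cells/well, 48-well MEA (16 electrodes/well). Dosing day 0 through DIV 12, full media/compound exchange DIV 5, 9. AxIS adaptive spike detection; AUC over days 5/7/9/12; loss-of-signal vs DMSO.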

[7] = CCTE_Shafer_MEA_dev_spike_duration_mean: CCTE's Neural Network Formation Assay for Mean Spike Duration, Shafer Lab (AID 2284051);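 further: mean network spike duration pooled as area under curve over DIV 5 to 12 recordings; potency for a decrease in mean network spike duration versus DMSO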
Summary of the method: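 Spontaneous activity was recorded on days 5, 7, 9 and 12 from rat cortical cultures grown on microelectrode arrays and dosed continuously from day 0, with media and compound renewed after the DIV 5 and 9 recordings. Network-spike duration was collapsed by area under the curve.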

[8] = CCTE_Shafer_MEA_dev_network_spike_duration_std: CCTE's Neural Network Formation Assay for Standard Deviation of Network Spike Duration, Shafer Lab (AID 2284052);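 further: hits are decreases in network spike duration SD versus DMSO vehicle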
Summary of the method: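 Network spike duration variability was collapsed across recordings on days 5, 7, 9 and 12 by trapezoidal area-under-curve and fitted downward against DMSO. Cultures were rat cortical neurons on PEI-coated MEA plates, dosed continuously from plating, refed with compound DIV 5/9.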

[9] = CCTE_Shafer_MEA_dev_per_network_spike_spike_number_mean: CCTE's Neural Network Formation Assay for Mean Number of Spikes in a Network Spike, Shafer Lab (AID 2284053);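 further: fitted as decrease in spikes per network spike relative to DMSO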
Summary of the method: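 Mean spike count within each network spike, taken in a 0.05 s window at its peak, was recorded on days 5, 7, 9 and 12 and integrated as trapezoidal area under the curve. Rat cortical cultures on MEA plates received continuous compound from day 0, refreshed at medium changes on DIV 5 and 9.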

[10] = CCTE_Shafer_MEA_dev_per_network_spike_spike_percent: CCTE's Neural Network Formation Assay for Percent of Spikes in a Network Spike, Shafer Lab (AID 2284054)
Summary of the method: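 Metric: fraction of spikes falling in a 0.05 s window at network-spike peaks. Recordings were made on days 5, 7, 9 and 12 and collapsed by trapezoidal AUC. Cultures were rat cortical neurons on MEA plates, dosed continuously from plating, re-dosed at media changes.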

[11] = CCTE_Shafer_MEA_dev_LDH: CCTE's Lactate Dehydrogenase Assay for Cytotoxicity in the Neural Network Formation Assay, Shafer Lab (AID 2284068; active means hit-call score of the fitted dose curve at least 0.9, where 1 is the maximum;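 further: exposure for twelve days from plating with re-dosing on DIV 5 and 9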)
Summary of the method: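 Primary rat cortical neurons were cultured on PEI-coated MEA plates and exposed from plating through day 12, with compound renewed at medium changes on DIV 5 and 9. LDH activity was read spectrophotometrically; loss of signal versus DMSO indicates reduced viability.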

[12] = CCTE_Shafer_MEA_dev_AB: CCTE's Alamar Blue Assay for Cytotoxicity in the Neural Network Formation Assay, Shafer Lab (AID 2284083; active means hit-call score of the fitted dose curve at least 0.9, where 1 is the maximum;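 further: resazurin reduction fluorescence as viability of cultured neurons; twelve days of exposure from plating with re-dosing on DIV 5 and 9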)
Summary of the method: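 Resazurin fluorescence, relative to DMSO, gauges viability after twelve days of exposure that began at plating of rat cortical neurons (1.5 x 10^5 cells/well, 48-well MEA); treatment renewed with full medium exchange on DIV 5 and 9.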

[13] = CCTE_Shafer_MEA_acute_LDH: CCTE's Lactate Dehydrogenase Assay for Cytotoxicity in the Neural Acute Assay, Shafer Lab (AID 2284086; active means hit-call score of the fitted dose curve at least 0.9, where 1 is the maximum;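 further: active means LDH release rises above DMSO vehicle level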)
Summary of the method: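 LDH absorbance at 490 nm in medium taken right after 40-min compound exposure; rat primary cortical neuron networks on MEA plates, days post-plating 13 or 15. Increase over DMSO baseline scored as cytotoxicity.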

[14] = CCTE_Shafer_MEA_dev_mutual_information_norm: CCTE's Neural Network Formation Assay for Mutual Information Normalization, Shafer Lab (AID 2284091);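 further: mutual information between electrodes summarised as area under curve across four recording days; potency is for a decrease in mutual information relative to DMSO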
Summary of the method: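 Shared information across electrodes, tracked on days 5, 7, 9 and 12 of network development and collapsed as trapezoidal area under the curve. Rat cortical cultures were treated continuously from plating, with treatment renewed at feeds on DIV 5 and 9; DMSO baseline, negative-direction fit.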

[15] = CCTE_Shafer_MEA_dev_correlation_coefficient_mean: CCTE's Neural Network Formation Assay for Mean Correlation Coefficient, Shafer Lab (AID 2284093);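 further: well mean pairwise spike train correlation integrated as AUC over recording days 5 to 12; potency fitted for loss of correlation relative to DMSO vehicle wells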
Summary of the method: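 Primary rat cortical neurons on PEI-coated 48-well MEA plates (16 electrodes/well) were exposed from plating day 0 through DIV12, with compound renewed at DIV5 and 9. Pairwise spike correlations were averaged per well; trapezoidal AUC across DIV5, 7, 9, 12.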

[16] = CCTE_Mundy_HCI_Cortical_NOG_NeuriteLength: CCTE's Neurite Outgrowth Assay in rat cortical cells for Neurite Length, Mundy Lab (AID 2284213);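 further: neurites imaged about 48 to 50 h after chemical exposure began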
Summary of the method: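 First, rat primary cortical cells were plated and, 2 h later, given test chemical as a 1/10 dilution. Finally, βIII-tubulin immunostaining enabled automated imaging of neurite length.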

[17] = CCTE_Mundy_HCI_Cortical_Synap_Neur_Matur_NeuriteLength: CCTE's Synaptogenesis and Neurite Maturation Assay in rat cortical cells for Neurite Length, Mundy Lab (AID 2284214)
Summary of the method: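 Read-out: high-content imaging of MAP2-labelled neurites, with synaptophysin and Hoechst co-stain, in rat cortical cultures fixed at DIV 12. Activity fitted in positive direction relative to DMSO baseline.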

[18] = CCTE_Mundy_HCI_Cortical_Synap_Neur_Matur_NeuriteSpotCountPerNeuron: CCTE's Synaptogenesis and Neurite Maturation Assay in rat cortical cells for Neurite Spot Count per Neuron Count, Mundy Lab (AID 2284215)
Summary of the method: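 Read-out: neurite-associated synaptophysin puncta per neuron, imaged by high-content analysis after MAP2, synaptophysin and Hoechst staining. Rat primary cortical cultures, dosed DIV 7 through DIV 12; DMSO served as baseline.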

[19] = CCTE_Mundy_HCI_Cortical_Synap_Neur_Matur_SynapseCount: CCTE's Synaptogenesis and Neurite Maturation Assay in rat cortical cells for Synapse Count, Mundy Lab (AID 2284218)
Summary of the method: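 Read-out: synapse number per neuron, automated high-content imaging of fixed cells immunostained for MAP2 and synaptophysin plus Hoechst nuclei. Rat primary cortical cultures, AraC at DIV 5, chemical dosing DIV 7–12. Positive-direction fit relative to DMSO.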

[20] = CCTE_Mundy_HCI_hN2_NOG_NeuriteCount: CCTE's Neurite Outgrowth Assay in human hN2 cells for Neurite Count, Mundy Lab (AID 2284219; active means hit-call score of the fitted dose curve at least 0.9, where 1 is the maximum)
Summary of the method: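 In this morphology assay, hNP1-derived neurons received test chemical 2 h post-plating and were fixed two days later in warm paraformaldehyde/sucrose containing Hoechst 33342. Neurites, labelled by rabbit anti-βIII-tubulin (1:800) and Alexa Fluor-488 (1:500), were counted automatically.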

[21] = CCTE_Mundy_HCI_hN2_NOG_NeuriteLength: CCTE's Neurite Outgrowth Assay in human hN2 cells for Neurite Length, Mundy Lab (AID 2284220; active means hit-call score of the fitted dose curve at least 0.9, where 1 is the maximum)
Summary of the method: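 Plate hNP1-derived neurons, then add chemical 2 h later as a 1/10 dilution. Stain with anti-βIII-tubulin then Alexa Fluor-488 secondary, and image automatically to measure neurite length.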

[22] = CCTE_Mundy_HCI_hN2_NOG_NeuronCount: CCTE's Neurite Outgrowth Assay in human hN2 cells for Neuron Count, Mundy Lab (AID 2284221; active means hit-call score of the fitted dose curve at least 0.9, where 1 is the maximum)
Summary of the method: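 Read-out is the number of betaIII-tubulin-positive neurons imaged by automated high-content analysis, with DMSO as negative control.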

[23] = CCTE_Mundy_HCI_Cortical_Synap_Neur_Matur_CellBodySpotCount: CCTE's Synaptogenesis and Neurite Maturation Assay in rat cortical cells for Cell Body Spot Count, Mundy Lab (AID 2284223)
Summary of the method: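 Read-out: cell body-associated synaptophysin puncta per neuron, imaged after MAP2, synaptophysin and Hoechst staining. Rat cortical cells, AraC DIV 5, chemical dosing DIV 7, fixation DIV 12. Activity fitted in positive direction relative to DMSO baseline.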

[24] = CCTE_Mundy_HCI_hNP1_Pro_ResponderAvgInten: CCTE's Proliferation Assay in human neuroprogenitor cells, Mundy Lab (AID 2284224; active means hit-call score of the fitted dose curve at least 0.9, where 1 is the maximum;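 further: human neural progenitor cells hNP1 derived from WA09 embryonic stem cells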)
Summary of the method: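 Proliferation was scored as BrdU labelling intensity in human neural progenitors derived from WA09 embryonic cells, measured 26.25 hours after chemical dosing. Activity was fitted relative to DMSO.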

[25] = CCTE_Mundy_HCI_Cortical_NOG_NeuronCount: CCTE's Neurite Outgrowth Assay in rat cortical cells for Neuron Count, Mundy Lab (AID 2284236; active means hit-call score of the fitted dose curve at least 0.9, where 1 is the maximum;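 further: neurons counted by imaging betaIII-tubulin and Hoechst stained cortical cells; cells exposed to compound for about 48 hours before fixation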)
Summary of the method: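 Read-out: neuron number by high-content imaging of betaIII-tubulin (Alexa Fluor-488) and Hoechst-labelled rat primary cortical cells.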

[26] = CCTE_Mundy_HCI_hNP1_Casp3_7: CCTE's Caspase-Glo 3/7 Assay in human neuroprogenitor cells for Apoptosis, Mundy Lab (AID 2284240)
Summary of the method: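 Apoptosis is scored by activated caspase-3/7 luminescence in WA09-derived neural progenitor cells, measured 26.5 h after chemical dosing. Values represent gain of signal relative to DMSO vehicle.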

[27] = CCTE_Mundy_HCI_Cortical_Synap_Neur_Matur_NeuronCount: CCTE's Synaptogenesis and Neurite Maturation Assay in rat cortical cells for Neuron Count, Mundy Lab (AID 2284242; active means hit-call score of the fitted dose curve at least 0.9, where 1 is the maximum;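 further: hits reduce neuron count versus DMSO baseline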)
Summary of the method: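 Rat cortical cultures; AraC DIV 5; chemical dosing + media change DIV 7 to DIV 12 (288.33 h readout). Fix, Hoechst, anti-MAP2/anti-synaptophysin immunostain; HCI neuron count vs DMSO baseline.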

Measured: AC50

CN(C)C(=O)C(CCN1CCC(O)(c2ccc(Cl)cc2)CC1)(c1ccccc1)c1ccccc1
active: [1] 92.1 nM and 66.7 nM and 493 nM | [2] 185 nM and 33.1 nM and 526 nM | [3] 581 nM and 249 nM and 2.56 µM | [4] 3 nM and 2.62 µM | [5] 32.8 nM and 102 nM and 172 nM | [6] 612 nM and 41.5 nM and 1.81 µM | [7] 511 nM and 18.7 nM and 1.15 µM | [8] 262 nM and 11.6 nM and 736 nM | [9] 766 nM and 44.5 nM and 2.52 µM | [10] 2.31 µM and 276 nM and 2.68 µM | [11] 4.19 µM and 2.7 µM and 2.94 µM | [12] 5.74 µM and 5.44 µM and 5.02 µM | [14] 112 nM and 60.7 nM and 621 nM | [15] 1.35 µM and 766 nM and 2.54 µM | [16] 6.63 µM | [17] 3.22 µM | [18] 3 µM | [19] 3.43 µM | [20] 16 µM | [21] 15.8 µM | [22] 13.9 µM | [23] 16.9 µM | [24] 50 µM | [25] 12.9 µM | [26] 16.5 µM | [27] 8.36 µM
inactive: [4] | [13]
